target: AMP-activated protein kinase, AMPK (Homo sapiens) (UniProt P54646+O43741+P54619+Q9UGJ0+Q9Y478+Q13131+Q9UGI9); experiment: AMP-dependent Kinase enzyme assay. An in vitro enzyme assay that detects ADP turnover that is directly proportional to AMPK activity. This uses naive AMPK that is activated during the assay with MK-8722; assay type: functional; design: scale not given: direction of the effect not stated beside the values; conditions: 30 µM

Structure (SMILES) | Percent Effect
Cc1nc(COC(=O)c2cccnc2C)no1 | 3.04%
CC(Cc1cccc(F)c1)C(=O)NS(=O)(=O)c1cnn(C)c1 (centres undefined) | -5.21%
O=C(C1CCCN(c2nc3ccccc3cc2CO)C1)N1CCCC1 (centres undefined) | 9.42%
CN(Cc1cccc(OC(F)(F)F)c1)Cc1cnn(C)c1 | -4.15%
NCC(CO)Cc1ccc(OC(F)(F)F)cc1 (centres undefined) | -4.6%
CCN(CC)C(CNC(=O)c1ccnc(N(C)C)c1)c1ccsc1 (centres undefined) | -4.85%
COc1cccc(-c2ncc(CN3CCOCC(O)C3)s2)c1 (centres undefined) | 2.77%
Cc1nc(C(NC(=O)CN(C)C(C)C)c2ccccc2F)no1 (centres undefined) | -4.35%
COC(=O)CNC(=O)c1ccn(-c2ccc(Cl)c(Cl)c2)n1 | 13.8%
Cc1ccc2nc(CN3CCCCC3C(=O)N3CCOCC3)cn2c1 (centres undefined) | 8.07%
Cc1cc(C)n(CC2CCN(CC(O)Cn3cccn3)CC2)n1 (centres undefined) | -0.567%
CN(C)CCNC(=O)CCC1CCN(C(=O)c2ccc(Cl)cc2O)CC1 | 9.06%
CCCn1ccnc1-c1cccc(NC(=O)C2CCCOC2)c1 (centres undefined) | -0.71%
CC(NC(=O)NC1CCN(Cc2ccncc2)CC1)c1ccccc1F (centres undefined) | -3.35%
Cc1ccnc(NC(=O)c2ccc(C)o2)c1 | 9.16%
CN1CCN(CCOc2ccc(NC(=O)c3ccoc3)cc2)CC1 | -4.02%
CCc1nc2n(n1)CC(NCc1cc3ccccc3o1)CC2 (centres undefined) | -3.35%
CS(=O)(=O)CCCNc1cccc(COC2CCCCC2)c1 | -2.55%
CCOc1ccccc1CN(C)C(C)c1nc(-c2cccnc2)no1 (centres undefined) | 1.83%
CC(C)(C)C(=O)N1CCCC1c1cc(CO)[nH]n1 (centres undefined) | 14.4%

Structure (SMILES) | Percent Effect
CN(Cc1ccc(F)cc1F)Cc1cc2c(cc1Br)OCCO2 | -3.85%
Cc1cc(C(N)=O)ccc1NC(=O)N1CCN(c2cccs2)CC1 | -2.73%
CN(CCOc1ccc(C#N)cc1)CC1CCS(=O)(=O)C1 (centres undefined) | 7.94%
CN(Cc1ccccc1)S(=O)(=O)N1C[C@@H](C(=O)O)[C@H](C2CC2)C1 | 3.92%
CCC(=O)NCCc1cc2nc(-c3ccncc3)ccn2n1 | 18.1%
CN(CC1(CO)CCCC1)c1nc2c(c(=O)[nH]1)Cc1ccccc1OC2 | 6.29%
CCN(CC)C(=O)N1CCOCC1c1c(C)nn(C)c1C (centres undefined) | 2.79%
CCN(CCNS(=O)(=O)N1CCOCC1)C(=O)OC(C)(C)C | 0.848%
Cc1cnn(CCNCC(=O)N2CCN(c3ncccn3)CC2)c1 | -6.6%
COc1cc(CN2CC[C@@H](N3CCCCCC3)[C@H](O)C2)cc(Cl)c1OC | 13.6%
CN(C)c1cc(N(C)Cc2cc(C(C)(C)C)n[nH]2)ncn1 | -16.4%
Cc1ccccc1[C@@H]1CN(CCCS(=O)(=O)N(C)C)C[C@H]1C(=O)O | -1.92%
CC(O)C1CCN(C(=O)CCOc2ccccc2F)CC1 (centres undefined) | 4.43%
COc1ccc(S(=O)(=O)N2CCOC(C)(C(N)=O)C2)cc1 (centres undefined) | 15.5%
CC(C)(C)c1noc(CCC(=O)N2CCNC(=O)C2)n1 | -9.99%
Cc1ccccc1C(NC(=O)CCCS(C)(=O)=O)C(C)(C)C (centres undefined) | 7.1%
COCCCC1CCCN(Cc2c(C)ccc3ncccc23)C1 (centres undefined) | -4.38%
CNC(=O)c1ccc(CN(C(C)C)C(C)C)o1 | -7.38%
COc1ccc(CN2C[C@@H]3CC[C@H](C2)N(S(=O)(=O)C2CC2)C3)cc1 | 10.7%

Reference: ChEMBL document CHEMBL3988442, “University of Dundee, Small-Polar-MMV Screening Library” (2021)
